Only some compounds are listed: those with a hit (about 4.1% of all), similar ones and a draw of the others.
p-CIP stab down = p/CIP-EGFP fusion destabilizers, primary screen, fluorescence, F442A cells; 16 h; decrease of EGFP signal, % at 10 µM; 290,000 tested, 0.01% active;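 active means EGFP signal decrease of at least 30% at 10 µM or well 3 SD below plate mean, unless failing retest; inactive means the rest, including hits failing retest or dose response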
FAS TE block = FAS thioesterase domain inhibitors, primary screen, biochemical, fluorescence intensity, uHTS; Fatty acid synthase (Homo sapiens), P49327; recombinant FAS-TE, OMFH fluorogenic substrate, fluorescence endpoint; inhibition, % at 15 µM; 360,000 tested, 0.67% active; AID 602261, 2012;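 active means compounds whose normalised, plate-corrected inhibition of enzyme fluorescence in the single-dose primary screen is 50% or more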;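 further: 0% = DMSO with enzyme and 100% = substrate without enzyme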
MPTP inh = mitochondrial permeability transition pore inhibitors, primary screen, biochemical, isolated mouse mitochondria, absorbance. Ca2+ swelling absorbance, 30 min. inhibition, % at 10 µM. 360,000 tested, 1.4% active. AID 602449, 2012;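 active means inhibition of 50% or more, scaled per plate between neutral and stimulator controls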;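 further: 0% = DMSO wells given calcium and 100% = 1 mM EGTA wells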
MIN6 prolif = inducers of MIN6 beta-cell proliferation, primary screen, ATP luminescence, uHTS; MIN6 cells proliferation, ATPlite luminescence, 48 h; cells starved in 0.2% serum; 100% = growth in 10% serum; proliferation, % at 10 µM; 330,000 tested, 0.29% active; AID 2380, 2010;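 active means compounds whose signal lies at least 3.5 SD above the mean of all wells on their plate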;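 further: 0% = DMSO-treated cells in low-serum medium and 100% = 10% serum control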
GRIN3A LBD mod = binders of NR3A ligand-binding domain, primary screen, biophysical, differential scanning fluorimetry, uHTS. Glutamate receptor ionotropic, NMDA 3A (GRIN3A) ligand-binding domain. NR3A LBD differential scanning fluorimetry, Tm shift; 0% = protein alone, 100% = glycine-bound protein. Tm shift relative to glycine control, % at 25 µM. 340,000 tested, 2.5% active. AID 1259313, 2017;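 active means melting temperature shift of at least 10% of the positive control shift, at one fixed dose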
Numbers without * were called inactive; . = no result given.

SMILES	p-CIP stab down	FAS TE block	MPTP inh	MIN6 prolif	GRIN3A LBD mod
O=c1[nH]c(/C(Cl)=C/c2cc(Cl)ccc2O)nc2cc(Cl)ccc12	4.1	2.8	26.4	0.0	38.9*
COc1ccc(OC)c(-c2cc(C(=O)N/N=C/c3ccc(F)cc3)c3ccccc3n2)c1	.	34.2	2.4	-1.3	0.9
O=C1Nc2ccccc2C1=NN1CCCCCC1	.	-3.9	-1.8	.	-0.3
Oc1c(Br)cc(Br)cc1CNc1cnc2ccccc2c1	-4.1	26.2	30.9	-5.1	23.9*
CN(C)S(=O)(=O)c1ccc(N2CCCC2)c(C(=O)Nc2nc3ccccc3s2)c1	-14.7	4.0	-0.2	-3.5	1.3
COC(=O)C1=CN(c2ccc(C(C)(C)C)cc2)C(N)=C(C#N)C1c1ccccc1F (stereo not given)	.	.	-1.2	.	.
Nc1cccc(N2C(=O)c3cccc4c(N)ccc(c34)C2=O)c1	-100.8	-126.3	-0.8	4.0	10.3*
Cc1ccc(S(=O)(=O)Nc2ccc(NC(=O)c3cccs3)cc2)cc1	-5.8	12.4	4.0	-1.2	17.7*
CNc1oc(-c2ccc(OCc3ccccc3)cc2)nc1C#N	-12.0	9.6	-2.6	-1.8	32.9*
Nc1c(C(=O)Nc2ccc(S(=O)(=O)N3CCCC3)cc2)sc2nc3ccc(OC(F)(F)F)cc3cc12	10.5	-36.7	1.0	-2.5	22.0*
C[C@@H]1CN([C@@H](C)CO)C(=O)Cc2cc(NC(=O)Nc3cccc4ccccc34)ccc2O[C@@H]1CN(C)Cc1ccc(C(F)(F)F)cc1	.	27.5	1.7	-5.5	13.4*
COc1cc2ccccc2cc1C(=O)Nc1ccc2oc(=O)ccc2c1	-8.8	2.3	-2.0	0.0	15.2*
CN(C)C(=O)CCc1ccc2c3c([nH]c2c1)[C@]1(CCC2CCCC2)[C@@H](C(=O)N2CCOCC2)C[C@H](CC(=O)NCCc2ccccn2)C(=O)N1CC3	.	14.5	-0.1	.	-1.1
COc1cccc(/C=N/NC(=O)c2ccc3nc[nH]c3c2)c1	-5.2	-2.6	1.0	-2.8	3.7
O=C(COC(=O)CCCCCN=C1NS(=O)(=O)c2ccccc21)Nc1ccc(Cl)c(Cl)c1	-5.8	18.2	8.8	1.1	22.5*
CC(C)=NN/C(N)=N/C(=S)Nc1ccc(C)cc1	-4.3	-8.8	1.3	1.6	13.1*
COc1ccc(-c2nnc(SCC(=O)N3CCN(c4ccccc4)CC3)o2)cc1OC	2.0	-8.9	-2.4	0.9	2.0
CCOC(=O)C(Oc1ccc2c(-c3ccccc3)cc(=O)oc2c1)c1ccccc1 (stereo not given)	-1.8	28.5	1.1	0.0	10.6*
O=C(C1CC=CCC1)N1CCCCCC1 (stereo not given)	.	-6.0	-0.1	.	.
O=c1cc(-c2ccccc2)oc2cc(O)ccc12	.	-0.4	0.4	.	-1.8
O=[N+]([O-])c1cccc(-c2cc3ccccc3[nH]2)c1	5.0	21.4	1.3	-2.7	33.6*
CCCn1c(SCC(=O)Nc2nnc(C(C)C)s2)nc2c1c(=O)n(C)c(=O)n2C	-14.8	-1.6	2.6	-3.9	-0.5
Cc1cc(S(=O)(=O)N(Cc2ccc3c(c2)OCO3)CC2CCCO2)ccc1-n1cnnn1 (stereo not given)	8.1	10.2	0.1	3.6	21.2*
Cc1ccccc1N=C1SC(CC(=O)Nc2ccc3ccccc3c2)C(=O)N1Cc1ccccn1 (stereo not given)	-7.2	40.5	-5.5	0.0	21.6*
O=C1C2(CCCC13COC(c1ccc(O)cc1)OC3)COC(c1ccc(O)cc1)OC2 (stereo not given)	-1.8	.	.	-0.6	26.0*
SMILES	p-CIP stab down	FAS TE block	MPTP inh	MIN6 prolif	GRIN3A LBD mod
COc1ccccc1NC(=O)Nc1nc2ccc(S(N)(=O)=O)cc2s1	-20.0	-3.9	-1.0	-1.4	20.1*
COc1ccc(NC(=O)c2ccc(NC(=O)CN3CCN(c4ccccc4)CC3)cc2)cc1	.	-4.8	-0.8	0.2	18.9*
O=C(COC(=O)c1ccc2ccccc2n1)Nc1ccccc1F	.	-7.5	0.2	-2.2	1.2
Cc1cc(C)c2sc(NC(=O)c3ccc([N+](=O)[O-])o3)nc2c1	-11.3	7.1	4.1	-6.6	14.8*
CCOC(=O)c1nn(-c2ccccc2)c2nnc(Cc3ccc(Cl)cc3)c(=O)n12	-3.1	12.3	2.8	0.9	-4.3
COc1ccccc1NC(=O)COC(=O)Cn1c(C)csc1=O	.	-4.3	-0.5	.	.
COc1ccc(-c2nc3c4ccccc4ccn3c2CC2CCCCC2)cc1OC	.	13.5	0.3	.	.
O=C(Nc1ccc(S(=O)(=O)N2CCOCC2)cc1)c1ccc(Cl)s1	-14.5	13.2	8.4	1.0	35.2*
O=C(O)CCN1C(=O)/C(=C\c2cccc(OCc3ccccc3)c2)SC1=S	-21.7	-101.1	-0.6	-2.5	10.9*
O=C(N/N=C/c1c(O)ccc2ccccc12)Nc1ccccc1	.	.	.	-2.9	39.4*
COc1ccc(Cc2c(-c3ccc(OC)c(OC)c3)nc3cc(C)c(Br)c(C)n23)c(C)c1	.	26.7	1.3	.	.
COc1cccc(C(=O)NCC(=O)N/N=C/c2ccc(OC(=O)c3cccs3)c(OC)c2)c1	-3.0	7.9	0.2	-4.7	-5.7
Cc1cc(NC(=O)Nc2ccc3c(ccn3C)c2)sn1	.	-1.2	-1.8	-6.3	17.2*
Cc1cccc(CN2CCCC(C(=O)Nc3ccc(-c4cscn4)cc3)C2)c1 (stereo not given)	-9.4	3.8	0.4	-6.5	-0.5
COc1ccc(NS(=O)(=O)c2ccc(OC)c(NC(=O)CCC3CCCCC3)c2)cc1	-2.3	23.5	2.0	0.5	21.9*
Cc1cccc(NC(=O)COc2ccc(/C=C\c3[nH]c(=O)[nH]c(=O)c3[N+](=O)[O-])cc2)c1	8.0	5.0	4.3	-4.6	10.1*
O=C(/C=C/c1ccc(O)cc1)c1c(O)cc(O)cc1O	-1.7	-0.4	-0.2	-1.1	-4.4
COc1cccc(/C=C2\SC(=S)N(CCC(=O)NCCc3ccc(O)cc3)C2=O)c1	2.9	33.2	-0.3	-2.5	16.2*
COc1ccc(NC(=O)c2cn(-c3ccccc3)nc2-c2cc3ccccc3o2)cc1	1.3	32.7	1.5	-1.0	10.7*
CC[C@@]1(C(=O)OC)N[C@H](CN(C)C(=O)Nc2ccc(C(F)(F)F)cc2)[C@@H]2C(=O)N(Cc3ccccc3)C(=O)[C@@H]21	.	-2.2	0.6	0.7	-9.9
Cc1cc([N+](=O)[O-])ccc1Nc1nc2ccccc2n2cnnc12	-9.7	6.1	0.6	-4.5	37.2*
COc1ccc(NS(=O)(=O)c2cccs2)c(OC)c1	9.8	3.9	2.9	-1.3	15.5*
CC(C)[C@@H]1CN=C(N)N1C[C@@H]1CCCN1C[C@H](C)N1C[C@@H](Cc2ccccc2)N(CCc2ccc(Cl)c(Cl)c2)C1=N	.	-15.4	-1.8	1.5	-3.1
Cc1ccc(NS(=O)(=O)c2ccc(NS(=O)(=O)c3cccs3)cc2)cc1	-6.0	2.3	2.6	-0.8	-3.1
Cc1ccc(-c2nnn(CC(=O)Nc3ccc(S(=O)(=O)N4CCC(C)CC4)cc3)n2)cc1	-0.2	-3.5	19.7	-3.6	55.2*
O=C(/C=C/c1ccccc1)NC(NC(=S)Nc1cccc(O)c1)C(Cl)(Cl)Cl (stereo not given)	9.9	15.3	25.0	-2.8	20.6*
COc1ccc(/C=C(\C#N)c2nc3ccc(C)cc3[nH]2)cc1Oc1ccc(C(F)(F)F)cc1[N+](=O)[O-]	-26.9	-16.7	43.4	-3.6	18.0*
Nc1cc(Cl)nc(N/N=C/c2c(O)ccc3ccccc23)n1	-2.7	6.1	-1.3	0.0	27.7*
CCCCCCCCCCCCCCCC[n+]1ccc(/C=N/O)cc1	-3.8	-156.2	15.2	-2.8	24.6*

Screening results as filed in PubChem BioAssay.
